# Reference: PubChem BioAssay
# A number with no mark means an inactive call. For part of these data: Results with a measured potency or affinity are listed apart. Calls of active or inactive are those of the source. Unless noted, no rule for the calls is given here.
# Columns and labels:
# [1] = antimalarial activity against Dd2 strain (AID 2302;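 active = growth inhibition above 50% at the single 2 µM test dose, taken to imply half-maximal potency below 2 µM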;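 also: 0% = DMSO untreated growth and 100% = chloroquine plus artemisinin killed control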); conditions: P. falciparum Dd2 in RBCs, LDH growth readout, 72 h; at 2 µM; active compounds read high
# [2] = target: L-lactate dehydrogenase (Plasmodium falciparum (isolate CDC / Honduras)) (UniProt Q27743); experiment: PfLDH activity inhibition – cell lysate, 3D7 strain, counter-screen for P. falciparum growth inhibition project (AID 2304);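 also: 0% = vehicle and 100% = reference inhibitor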; conditions: P. falciparum 3D7 crude extract, LDH APAD/NBT absorbance; at 2 µM; active compounds read high
# L-lactate dehydrogenase (Plasmodium falciparum (isolate CDC / Honduras)), sequence (Q27743 whole entry, looked up): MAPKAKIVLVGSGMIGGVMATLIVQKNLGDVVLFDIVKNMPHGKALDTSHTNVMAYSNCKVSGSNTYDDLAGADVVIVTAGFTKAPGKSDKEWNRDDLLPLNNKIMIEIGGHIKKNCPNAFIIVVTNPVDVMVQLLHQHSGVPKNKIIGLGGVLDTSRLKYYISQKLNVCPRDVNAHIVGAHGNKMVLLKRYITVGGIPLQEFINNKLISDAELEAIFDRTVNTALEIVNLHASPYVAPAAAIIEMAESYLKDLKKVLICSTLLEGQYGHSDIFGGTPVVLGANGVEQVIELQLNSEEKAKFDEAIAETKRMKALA
# [3] = inhibition of 3D7 malaria parasite growth – strain 3D7 (AID 2306);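 also: 0% = DMSO wells and 100% = chloroquine plus artemisinin control wells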; conditions: P. falciparum 3D7 erythrocytic growth, LDH absorbance, 72 h; at 2 µM; active compounds read high
# [4] = target: Calcium-dependent protein kinase 1 (Plasmodium falciparum (isolate 3D7)) (UniProt P62344); experiment: PfCDPK1 kinase inhibitors, biochemical, TCAMS library (AID 1159585; cut-off not given, nearly all actives have IC50 up to about 0.98 µM;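 also: inhibitors leave more ATP so luminescence rises with inhibition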); conditions: recombinant PfCDPK1, Kinase-Glo ATP depletion luminescence
# Calcium-dependent protein kinase 1 (Plasmodium falciparum (isolate 3D7)), sequence (P62344 whole entry, looked up): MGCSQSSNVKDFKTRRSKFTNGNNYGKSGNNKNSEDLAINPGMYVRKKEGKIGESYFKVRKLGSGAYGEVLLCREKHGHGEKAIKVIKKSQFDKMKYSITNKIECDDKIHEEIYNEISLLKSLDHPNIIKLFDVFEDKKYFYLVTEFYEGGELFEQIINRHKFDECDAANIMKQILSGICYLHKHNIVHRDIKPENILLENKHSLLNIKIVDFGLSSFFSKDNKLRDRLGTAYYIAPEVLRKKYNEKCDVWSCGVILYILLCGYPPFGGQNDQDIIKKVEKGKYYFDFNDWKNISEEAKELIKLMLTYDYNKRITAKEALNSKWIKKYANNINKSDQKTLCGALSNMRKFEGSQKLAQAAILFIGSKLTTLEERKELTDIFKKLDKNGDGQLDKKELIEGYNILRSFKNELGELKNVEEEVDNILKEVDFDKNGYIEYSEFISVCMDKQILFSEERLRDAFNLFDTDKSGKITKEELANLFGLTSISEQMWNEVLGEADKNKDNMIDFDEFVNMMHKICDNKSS
# [5] = target: Plasmodium falciparum protein kinase 6 (PK6, PF3D7_1337100) (UniProt Q8IDW1); experiment: PfPK6 kinase inhibitors, biochemical, TCAMS library (AID 1159586); conditions: recombinant PfPK6, Kinase-Glo ATP depletion luminescence
# Plasmodium falciparum protein kinase 6 (PK6, PF3D7_1337100), sequence (Q8IDW1 1-305): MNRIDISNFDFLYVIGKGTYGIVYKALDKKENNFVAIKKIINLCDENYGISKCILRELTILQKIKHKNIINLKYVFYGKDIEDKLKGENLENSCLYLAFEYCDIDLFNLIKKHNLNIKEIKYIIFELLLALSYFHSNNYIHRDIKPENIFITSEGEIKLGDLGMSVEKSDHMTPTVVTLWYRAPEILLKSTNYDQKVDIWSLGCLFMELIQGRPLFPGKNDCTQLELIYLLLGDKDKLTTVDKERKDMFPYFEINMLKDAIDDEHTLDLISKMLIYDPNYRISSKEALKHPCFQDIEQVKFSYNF
# [6] = target: Protein kinase 7 (PK7), Plasmodium falciparum 3D7 (PF3D7_0213400) (UniProt Q7YTF7); experiment: inhibition of Plasmodium PK7 catalytic activity – biochemical, TCAMS antimalarial set, Kinase-Glo luminescence (AID 1159587); conditions: recombinant PfPK7, Kinase-Glo ATP depletion luminescence
# Protein kinase 7 (PK7), Plasmodium falciparum 3D7 (PF3D7_0213400), sequence (Q7YTF7 1-343): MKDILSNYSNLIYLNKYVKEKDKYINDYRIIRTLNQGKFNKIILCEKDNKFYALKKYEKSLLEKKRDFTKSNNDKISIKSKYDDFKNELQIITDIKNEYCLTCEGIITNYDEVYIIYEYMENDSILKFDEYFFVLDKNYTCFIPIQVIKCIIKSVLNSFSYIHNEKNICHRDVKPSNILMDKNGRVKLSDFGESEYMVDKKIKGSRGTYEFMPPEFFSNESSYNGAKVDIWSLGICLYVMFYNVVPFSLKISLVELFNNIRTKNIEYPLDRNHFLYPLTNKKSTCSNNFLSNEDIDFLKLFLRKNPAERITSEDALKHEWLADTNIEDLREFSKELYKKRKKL
# [7] = target: Calcium-dependent protein kinase 4 (Plasmodium falciparum (isolate 3D7)) (UniProt Q8IBS5); experiment: PfCDPK4 kinase inhibitors, biochemical, TCAMS library (AID 1159588; cut-off not given, nearly all actives have IC50 up to about 0.91 µM); conditions: recombinant PfCDPK4, Kinase-Glo ATP depletion luminescence
# Calcium-dependent protein kinase 4 (Plasmodium falciparum (isolate 3D7)), sequence (Q8IBS5 whole entry, looked up): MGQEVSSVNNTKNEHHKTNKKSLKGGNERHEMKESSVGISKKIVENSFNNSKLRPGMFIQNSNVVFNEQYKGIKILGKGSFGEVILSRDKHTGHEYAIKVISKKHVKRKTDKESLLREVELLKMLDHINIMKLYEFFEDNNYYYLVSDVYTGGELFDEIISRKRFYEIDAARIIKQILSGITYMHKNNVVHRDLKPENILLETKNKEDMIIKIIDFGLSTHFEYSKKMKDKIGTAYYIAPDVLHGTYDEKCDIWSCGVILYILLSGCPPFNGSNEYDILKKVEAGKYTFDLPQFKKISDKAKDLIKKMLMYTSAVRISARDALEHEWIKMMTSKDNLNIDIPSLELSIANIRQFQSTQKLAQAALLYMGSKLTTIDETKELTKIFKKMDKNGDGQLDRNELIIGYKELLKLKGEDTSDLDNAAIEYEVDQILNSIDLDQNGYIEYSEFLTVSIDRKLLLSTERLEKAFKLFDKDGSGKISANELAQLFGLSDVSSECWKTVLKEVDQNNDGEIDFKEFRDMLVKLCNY
SMILES,growth inhibition [1],inhibition [2],growth inhibition [3],outcome [4],outcome [5],outcome [6],outcome [7]
COc1cc(Cc2cnc(N)nc2N)cc(OCCCCc2ccc([N+](=O)[O-])cc2)c1OC,4%,-10%,88% (active),inactive,inactive,inactive,inactive
CN(Cc1cnc2nc(N)nc(N)c2n1)c1ccc(C(=O)N[C@H](CCC(=O)OC(C)(C)C)C(=O)N[C@@H](CCC(=O)OC(C)(C)C)C(=O)OC(C)(C)C)cc1,1%,-6%,85% (active),inactive,inactive,inactive,inactive
COc1ccc2c(c1CCNCCCCNCCc1c(OC)ccc3c1CCCC3)CCCC2,25%,7%,101% (active),inactive,inactive,inactive,inactive
CCCN(c1ccc(O)c(CN2CCCCC2)c1)c1ccc([N+](=O)[O-])cn1,96% (active),4%,99% (active),inactive,inactive,inactive,inactive
Cc1[nH]c(C)c(-c2cccc(Oc3ccc(Cl)cc3)c2)c(=O)c1Br,97% (active),4%,96% (active),inactive,inactive,inactive,inactive
COc1cccc(Cn2ccc3c4c(N)nc(N)nc4ccc32)c1,96% (active),-2%,99% (active),inactive,inactive,inactive,inactive
CCN(CC)CCCN(CCCN(CC)CC)c1cc(C)nc(Nc2ccc(Br)cc2)n1,40%,6%,101% (active),inactive,inactive,inactive,inactive
CCCCCCCN(Cc1ccc(OC(C)(C)C(=O)OCC)cc1)C(=O)Cc1ccc(F)cc1F,95% (active),-3%,93% (active),inactive,inactive,inactive,inactive
CC(C)c1ccc2c(c1)C(=O)c1ccc(C(=O)O)cc1S2(=O)=O,83% (active),-4%,93% (active),inactive,inactive,inactive,inactive
CCc1nc(N)nc(N)c1-c1ccc2c(c1)CCCC2,-5%,-5%,95% (active),inactive,inactive,inactive,inactive
Nc1nnc(-c2ccc(Cl)c(Br)c2)c(N)n1,-3%,-3%,86% (active),inactive,inactive,inactive,inactive
COc1ccc(Cc2cnc3nc(N)nc(N)c3c2C)cc1OC,97% (active),-5%,93% (active),inactive,inactive,inactive,inactive
NC(N)=NC(=O)Nc1ccc(Cl)c(C(F)(F)F)c1,13%,3%,100% (active),inactive,inactive,inactive,inactive
FC(F)(F)c1ccc2c(NCCCNc3ccnc4cc(C(F)(F)F)ccc34)ccnc2c1,101% (active),3%,100% (active),inactive,inactive,inactive,inactive
Nc1nc(N)c2c(ccc3c2ccn3Cc2ccc(Br)cc2)n1,98% (active),-13%,101% (active),inactive,inactive,inactive,inactive
COc1ccc2c(OC)cccc2c1CNCCCCCCNCc1c(OC)ccc2c(OC)cccc12,28%,-5%,92% (active),inactive,inactive,inactive,inactive
Nc1ncc(-c2ccc(S(=O)(=O)Nc3ccc(C(=O)N[C@@H](CCC(=O)O)C(=O)O)cc3)cc2)c(=O)[nH]1,0%,-3%,99% (active),inactive,inactive,inactive,inactive
COc1cc2c(cc1OC)C(C)(C)CN1Cc3c(c(CO)c(OC)c(OC)c3OC)CC21 (stereo not drawn),9%,2%,95% (active),inactive,inactive,inactive,inactive
Nc1nc(N)c2c(Oc3cccc(Cl)c3)cccc2n1,7%,-7%,97% (active),inactive,inactive,inactive,inactive
CCCCOc1c(CCNCCCCNCCc2cc(OC)c3ccccc3c2OCCCC)cc(OC)c2ccccc12,47%,7%,91% (active),inactive,inactive,inactive,inactive
Cc1cc(=O)c(-c2ccc(Oc3ccc(OC(F)(F)F)cc3)cc2)c(C)[nH]1,61% (active),0%,93% (active),inactive,inactive,inactive,inactive
CCCCCCn1ccc2c3c(N)nc(N)nc3ccc21,91% (active),0%,99% (active),inactive,inactive,inactive,inactive
CC1CN=C(c2ccc(NC(=O)Nc3ccc(C4=NCC(C)N4)cc3)cc2)N1 (stereo not drawn),67% (active),0%,85% (active),inactive,inactive,inactive,inactive
Nc1ncc(-c2ccc(F)c(Cl)c2)c(N)n1,-2%,5%,83% (active),inactive,inactive,inactive,inactive
